# This is one part of the list. A number with no mark means an inactive call. No stated cut-off is given here; in the data, active means activation above about 12%; inactive means the rest.
# Molecular target: Sphingosine 1-phosphate receptor 4 (Homo sapiens) (UniProt O95977)
# Assay: activators of human S1P4 signalling – cell-based, high throughput, confirmation (AID 1523);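 further: 0% = vehicle and 100% = full reference agonist response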
# Conditions: S1P4 agonist cell-based reporter assay; at 4.98 µM; active compounds read high
# Chain of Sphingosine 1-phosphate receptor 4 (Homo sapiens) (O95977 whole entry, looked up): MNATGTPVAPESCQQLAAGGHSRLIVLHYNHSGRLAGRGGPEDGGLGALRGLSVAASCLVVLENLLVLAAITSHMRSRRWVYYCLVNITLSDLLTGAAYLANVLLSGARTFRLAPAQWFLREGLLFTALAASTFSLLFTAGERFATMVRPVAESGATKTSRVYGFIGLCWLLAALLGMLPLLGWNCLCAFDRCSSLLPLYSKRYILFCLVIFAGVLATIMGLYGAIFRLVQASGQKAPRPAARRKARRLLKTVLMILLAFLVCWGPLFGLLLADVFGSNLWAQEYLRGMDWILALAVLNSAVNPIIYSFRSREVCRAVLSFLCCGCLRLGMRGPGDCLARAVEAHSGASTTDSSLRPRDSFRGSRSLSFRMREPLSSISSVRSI
compound,measurement,value
CC(C)N(CC#CCC1(O)c2ccccc2-c2ccccc21)C(C)C,activation,-2.04%

# Source: PubChem BioAssay AID1523 (The Scripps Research Institute Molecular Screening Center, 2009)
